About 83,000 compounds went through this panel and 20% of them were active in at least one assay; those are over-represented in the sample as a whole.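 Interpretation: 100, growth as untreated; towards 0, rising growth inhibition; 0, no net growth; 0 to -100, cell death. Compounds scoring below 10 were considered active.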 Calls of active or inactive are those of the source.
Tested on: HCC-2998 colon
Assay: NCI-60 one-dose screen, 48 h (100 = growth as untreated, 0 = no growth, -100 = all killed)
Conditions: 10 µM unless noted
Experimental: Growth inhibition of the HCC-2998 human tumor cell line is measured as a screen for anti-cancer activity. Cells are grown in 96 well plates and exposed to the test compound for 48 hours. Compounds are tested at a single concentration, which is 10^-5 M for most compounds. The reported endpoint is percent growth (GI% or GIPRCNT), where numbers from 0 - 100% represent growth inhibition, and numbers from -100% - 0 represent cell death. For example, a value of 40 represents 60% growth inhibition. A value of 0 means no net growth occurred over the course of the experiment. A value of -40 indicates 40% of cells at the beginning of the experiment died by the end of the experiment. A value of -100 means all cells are dead at the end of the experiment.
NCI-60 Human Tumor Cell Lines Screen was performed using the standard one-dose NCI protocol, which is described in more detail at https://dtp.cancer.gov/discovery_development/nci-60/default.htm.
Compounds with GIPRCNT values below 10 were considered active. Activity score was based on GIPRCNT using the following formula: […]
Score is 0 for GIPRCNT values of 100 or above, 50 for GIPRCNT values of 0, and 100 for GIPRCNT values of -100.

Structure (SMILES) | growth
CCOC(=O)c1c2c(n3ccc(NC(=O)OC(C)(C)C)cc13)C(=O)c1ncccc1C2=O | -59.4% (active)
NC(=S)N/N=C/Cc1ccccc1 | 113% (inactive)
COc1cc2nc(Cl)nc(Nc3ccc(S(=O)(=O)Nc4nccs4)cc3)c2cc1OC | 72.9% (inactive)
CC/C=C\C/C=C\C[C@H](O)C/C=C1/C(=O)C=C[C@@H]1C/C=C\CCCC(=O)O | -22% (active)
Cc1ccccc1NC(=O)N/C(N)=N/c1nc(C)c(C)s1 | 22.1% (inactive)
CCc1c2c(nc3ccc(OC(=O)NCc4ccc(B5OC(C)(C)C(C)(C)O5)cc4)cc13)-c1cc3c(c(=O)n1C2)COC(=O)[C@]3(O)CC | -8.14% (active)
COc1ccc(C(=O)COc2ccc(/C=C3\Oc4ccccc4C3=O)cc2)cc1 | 115% (inactive)
CCCCn1c(=O)c2c(nc(NCCc3ccc(O)c(O)c3)n2CCC)n(CCCC)c1=O | 78.8% (inactive)
COc1ccccc1NC(=O)N/C(N)=N/c1nc2ccccc2s1 | 28.6% (inactive)
NC(N)=Nc1nc2ccccc2n2c1nc1ccccc12 | 46.3% (inactive)
CCOc1c(C#N)nnc2c(C#N)c(NC(=O)c3ccccc3)nn12 | 104% (inactive)
COc1cc2c(cc1-c1c(C)noc1C)ncc1nc(C3CCCCC3)n(C3CCC(OC(F)F)CC3)c12 (stereo not given) | 42.7% (inactive)
COc1ccccc1CNCCCN1C(=O)c2ccc3c4c(ccc(c24)C1=O)C(=O)N(CCCNCCCCN)C3=O | -71.8% (active)
COc1cc2ncn3c(=O)c4c5c(sc4nc3c2cc1OC)CCCC5 | 102% (inactive)
COc1cc(/C=N/NC(=O)Cn2c(C(C)C)nc3ccccc32)ccc1O | 103% (inactive)
CCCCCCCCCOc1c(OC)cc(C2CC(=O)Nc3c2c(C)nn3-c2nc3ccccc3[nH]2)cc1OC (stereo not given) | 10% (inactive)
O=C(CCCCCCN1CC(=O)N2[C@@H](c3ccccc3Cl)c3[nH]c4ccccc4c3C[C@H]2C1=O)NO | 69.6% (inactive)
O=C(COc1ccc(/C=C2\Oc3ccccc3C2=O)cc1)c1ccc(Cl)cc1 | 97.4% (inactive)
COc1ccc(-c2csc(C3=C(O)CN(C(C)C)C3=N)n2)cc1OC | 116% (inactive)
NCCCNc1nc2ccccc2c2c(=O)c3cccc(Cl)c3sc12 | -94.1% (active)

Structure (SMILES) | growth
Cc1ccc(NS(=O)(=O)c2ccc3c(c2)C(=O)CC(c2ccc(C(=O)C(C)C)cc2)N3)cc1C (stereo not given) | 89.9% (inactive)
O=c1c2c3c(sc2n2c(-c4cc(-c5ccccc5)nn4-c4ccccc4)nnc2n1Cc1ccccc1)CCCC3 | 98.8% (inactive)
O=C(NCCNc1cc(-c2cn(-c3ccccc3)nc2-c2cccc(O)c2)ccn1)Nc1ccccc1 | 92.5% (inactive)
CN(C)CCCn1c(=O)c2ccccc2c2ccccc21 | 68.2% (inactive)
C[C@H]1[C@H]2[C@H]3CC[C@@H]4[C@@]5(C)C/C(=C/c6ccco6)C(=O)C(C)(C)[C@@H]5CC[C@@]4(C)[C@]3(C)CC[C@]23CO[C@]1(C)[C@@H](C(=O)/C=C\c1ccco1)C3 | 108% (inactive)
COC(=O)[C@H](CSC)N(C)C(=O)[C@@H]1CSSC[C@@H](NC(=O)c2nc3ccccc3cc2O)C(=O)NCC(=O)N1C | 98.8% (inactive)
COc1ccc(-c2[nH]c(=S)n(C(CC3(C)NCC(=O)N3n3c(-c4ccccc4)cc(C)nc3=S)c3ccc(OC)cc3)c(=O)c2Br)cc1 (stereo not given) | 61.2% (inactive)
O=C(CCCCCCSc1nc(-c2ccccc2)cc(-c2ccc(Cl)cc2)n1)NO | 51.8% (inactive)
O=C1OC(c2nc3ccccc3s2)=C/C1=C\c1ccc(O)cc1 | 108% (inactive)
CCN1C(=O)N(CC)C2Nn3c(s/c(=C4\C(=O)N(C)c5ccccc54)c3=O)=NC21 (stereo not given) | 88.6% (inactive)
NNC(=O)c1nc(N)n(-c2ccc(S(N)(=O)=O)cc2)n1 | 101% (inactive)
CC(C)(C)n1cc(-c2ccnc(NCCCNS(=O)(=O)c3ccccc3)c2)c(-c2ccccc2)n1 | 78.1% (inactive)
CCOc1ccccc1-n1c(CN2CCN(C(=O)COc3ccc(CNCCCCCCN4C5CCCC4CC(OC(=O)Nc4cc(C)ccc4OC)C5)cc3)CC2)nc2ccccc2c1=O (stereo not given) | -87.7% (active)
COc1cc(/C=C/C(=O)N2CCN(C(=O)c3cc(OC)c(OC)c(OC)c3)CC2)ccc1OCCCN1C(=O)c2cccc3cccc(c23)C1=O | 99.7% (inactive)
N=C1C(c2nc(-c3ccc(Br)cc3)cs2)=C(O)CN1CC1CCCO1 (stereo not given) | 95.1% (inactive)
Cc1cc(C)c2c(-c3nnc(N)s3)cc(=O)oc2c1 | 108% (inactive)
COc1cc(-c2nn(-c3ccccc3)cc2-c2ccnc(NCCNS(=O)(=O)c3ccc(Cl)cc3)n2)ccc1Cl | 34.1% (inactive)
O=C(NCCCNc1cc(-c2cn(-c3ccccc3)nc2-c2cccc(O)c2)ccn1)c1ccccc1 | -26.1% (active)
CCCCc1ccc(Nc2ccc(Nc3ccc(CCCC)cc3S(=O)(=O)O)c3c2C(=O)c2ccccc2C3=O)c(S(=O)(=O)O)c1 | 117% (inactive)
O=C(/C=C/c1cccc(O)c1)c1cccc(-n2cc(-c3ccc4ccccc4c3)[nH]c2=O)c1 | 44.3% (inactive)

Source: PubChem BioAssay (NCI)
